The record followed here is PubChem BioAssay (Tox21).

Results filed as inconclusive are left out. Entries that show only a call come without a potency. Active and inactive are the calls of the source. Calls come from the whole dose curve.

This assay can be described thus: p53 small molecule agonists, cell-based qHTS assay with rat liver microsomes (AID 1963578). Particulars: HCT-116 p53RE-bla, beta-lactamase ratio, 16 h; series mostly up to 66 µM. An excerpt:
U.S. Tox21 Program National Center for Advancing Translational Sciences [NCATS] Division of Preclinical Innovation [DPI] U.S. Environmental Protection Agency [EPA] National Institutes of Environmental Health Sciences [NIEHS] National Toxicology Program [NTP] U.S. Food and Drug Administration [FDA] Tox21 Assay Overview: p53, a tumor suppressor protein, is activated following cellular insult, including DNA damage and other cellular stresses. The activation of p53 regulates cell fate by inducing DNA repair, cell cycle arrest, apoptosis, or cellular senescence. The activation of p53, therefore, is a good indicator of DNA damage and other cellular stresses. […] The activation of the reporter gene under culture conditions can be detected by fluorescence intensity. This cell line was used to screen the Tox21 10K compound library in the condition of presence of rat liver microsomes and to identify agonists that activate the p53 signaling pathway after in vitro metabolic activation (Ooka et al., Archive of Toxicology 96:1975-1987, 2022).
Tox21 Assay Protocol Summary: The p53RE-bla cells were dispensed at 4,000cells/3ul/well in 1536-well black-clear bottom plates. After the assay plates were incubated at 37 C, 5% CO2 incubator for 5 hours, 23 nL of compounds dissolved in DMSO, positive controls or DMSO only was transferred to the assay plate. Following compound addition, 3 uL of rat liver microsomes (Molecular Toxicology, Boone, NC) at final concentration of 0.5 mg/mL and 1uL of Beta-Nicotinamide adenine dinucleotide 2-phosphate (NADPH) at final concentration of 0.5 mg/mL were transferred to the assay plate. The plates were incubated at 37 C for 16 hours. 1 uL of LiveBLAzer detection mixture was added to each well and the plates were incubated at room temperature in the dark for 2 h.
(qHTS replaces the single test concentration by a dilution series.)
On to `CC1=CC(=O)[C@H]2C[C@@H]1C2(C)C`, for which the Potency result is “inactive”.

`CC/C=C\CCOC(=O)CC`: the Potency result is “inactive”. Next, `Cc1ccc2n[nH]nc2c1`: “inactive”. Next, `CCCCc1ccc2cccc(S(=O)(=O)O)c2c1`: “inactive”; `CC(C)NC(=O)c1ccccc1N`: “inactive”; `O=C(O)CCS`: “inactive”. For `CCCCCCCCCC/C=C/C#N` the value was “inactive”. With `CCCc1c2oc(C(=O)O)cc(=O)c2cc2c(=O)cc(C(=O)O)n(CC)c12`, the Potency entry is “inactive”.

In the case of `FC(F)(F)C(Cl)(Cl)Cl`, the Potency entry is “inactive”.

Take `N#CCc1cccc(C(F)(F)F)c1`: the Potency entry was “inactive”. For `O=c1n(CCCN2CCN(c3cccc(Cl)c3)CC2)nc2ccccn12` the value was “inactive”; for `O=Cc1ccc(F)cc1`, “inactive”; for `CCN(C=O)CC`, “inactive”. For `CCC(C)NC(N)=O` (stereo not given) the value was “inactive”; for `CC1(C)C2=CCCC(C)(C)[C@]23CC[C@H]1C3`, “inactive”; for `CCCCCCCCCCCCCCC(=O)NC(CO)CCCCCCCCCCCCCC` (stereo not given), “inactive”. Next, `c1ccc2cc3c4ccccc4c4ccccc4c3cc2c1`: “inactive”; `O=C(O[C@@H](C(=O)O)[C@@H](OC(=O)c1ccccc1)C(=O)O)c1ccccc1`: “inactive”. Take `O=[N+]([O-])c1ccccc1Nc1ccccc1`: the Potency entry was “inactive”. For the compound `CCCCCCOC(=O)c1ccccc1O`, the Potency result is “inactive”. For `OC1(c2ccc(Cl)cc2)CCNCC1` the value was “inactive”; for `CN(C1CCCCC1)S(=O)(=O)c1ccccc1N`, “inactive”; for `O=C(O)C[C@H](NC(=O)OCc1ccccc1)C(=O)O`, “inactive”. As for `CC(C)CC(C)(N)C#N` (stereo not given), the Potency result was “inactive”.

Consider `ClCCCl`, for which the Potency result is “inactive”.

Take `CC[C@H](C)[C@H](N)C(=O)O`: the Potency result is “inactive”. For `CCCC(=O)c1ccccc1` the value was “inactive”. For `O=C1OCCO1` the value was “inactive”; for `CN1[C@@H]2CC[C@H]1CC(NC(=O)n1c(=O)[nH]c3ccccc31)C2` (stereo not given in full), “inactive”.

Consider `CC(C)=CCC[C@H](C)CC=O`, for which the Potency entry is “inactive”. For `CC(S)C(=O)NCC(=O)O` (stereo not given) the value was “inactive”. Turning to `CCC(=O)OC(C)c1ccccc1` (stereo not given), the Potency result was “inactive”. For `CC1CC(OC(=O)c2ccccc2O)CC(C)(C)C1` (stereo not given) the value was “inactive”; for `CCC(C)(C)C`, “inactive”; for `CNC(=O)[C@H]1O[C@@H](n2cnc3c(NCc4cc(Cl)ccc4OCc4cc(C)no4)ncnc32)[C@H](O)[C@@H]1N`, “inactive”. For `COCCOCCOCCOCCO` the value was “inactive”; for `CC(=O)Oc1cccc(O)c1`, “inactive”. For `c1cnccn1` the value was “inactive”; for `O=C(Nc1ccc(Cl)cc1)Nc1ccc(Cl)c(Cl)c1`, “inactive”.

With `CC(=O)CC/C=C(\C)CC/C=C(\C)CC/C=C(\C)CCC=C(C)C`, the Potency result was “inactive”.
